Compound activity deposited in PubChem BioAssay by Sanford-Burnham Center for Chemical Genomics.
Most compounds without a hit are left out; they make up all but 4% or so of the library.
NLRP3 yeast inh – blocks the NALP3 inflammasome reconstituted in yeast. actives 0.39% (n = 330,000). Yeast reconstituted NLRP3/ASC/caspase-1, beta-gal luminescence, 24 h. inhibition, % at 10 µM;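 active = inhibition of 50% or more; inactive = inhibition below 50%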;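 note: plate controls were induced DMSO wells for no effect and uninduced yeast grown without galactose for full effect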
tim10-1 inh – growth inhibitors of tim10-1 mutant yeast; AID 463190; inhibition, % at 20 µM; actives 2.2% (n = 330,000); S. cerevisiae tim10-1 ts strain growth, BacTiter-Glo, 24 h;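 active = inhibition of at least 40%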;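 note: mutant grown at 25 °C; 0% = DMSO wells with yeast and 100% = wells holding no yeast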
TIM10 inh – growth inhibitors of TIM10 yeast strain; S. cerevisiae TIM10 strain growth, BacTiter-Glo luminescence, 24 h; inhibition, % at 10 µM; actives 1.4% (n = 330,000); AID 463195;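 active = inhibition of 40% or more at the single tested concentration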;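 note: wild-type TIM10 isogenic control strain grown at permissive 25 °C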
NALP1 inh – inhibitors of NALP1 inflammasome in yeast. S. cerevisiae NALP1/ASC/caspase-1 growth, X-gal OD620, 72 h. inhibition, % at 10 µM. AID 2071. actives 0.61% (n = 280,000); in the data active = inhibition mostly above about 24%, no sharp cut-off; inactive = mostly below about 32%
tim23-1 inh – tim23-1 yeast growth inhibition; S. cerevisiae tim23-1 growth, BacTiter-Glo luminescence, 24 h; AID 463212; inhibition, % at 20 µM; actives 1.3% (n = 330,000);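 active = growth inhibition of the mutant yeast at or above 50%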;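 note: temperature-sensitive mutant grown at 25 °C; plate controls were DMSO-treated mutant yeast for no effect and medium wells lacking yeast for full effect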
tim10-1 conf – confirmation of tim10-1 mutant yeast growth inhibitors | shares compounds with tim10-1 inh | S. cerevisiae tim10-1 ts strain growth, BacTiter-Glo, 24 h | inhibition, % at 20 µM | actives 56% (n = 7,400) | AID 463213;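 active = inhibition of yeast growth at or above a set limit in either of two repeat tests at 20 µM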;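 note: tim10-1 mutant grown at permissive 25 °C to find synthetic lethal compounds; 0% = DMSO yeast wells and 100% = medium wells without yeast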
TIM10 conf – confirmation of TIM10 yeast growth inhibitors | S. cerevisiae tim10 strain growth, BacTiter-Glo luminescence, 24 h | shares compounds with TIM10 inh | inhibition, % at 10 µM | actives 63% (n = 4,600);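 active = inhibition of yeast growth at or above a set limit in either of two replicates at 10 µM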;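 note: this counterscreen used the strain with wild-type TIM10; 0% = yeast with DMSO and 100% = medium wells lacking yeast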
tim23-1 confirm – tim23-1 yeast growth inhibition, confirmed. shares compounds with tim23-1 inh. S. cerevisiae tim23-1 growth, BacTiter-Glo luminescence, 24 h. inhibition, % at 20 µM. actives 83% (n = 4,400). AID 463218;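 active = inhibition above about 39% in either of two replicate wells at 20 µM, limit read from the data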;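 note: temperature-sensitive tim23-1 mutant grown at 25 °C; 0% = DMSO wells with yeast and 100% = medium wells without yeast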
Active calls of the source: *; . = no result shown.

SMILES	NLRP3 yeast inh	tim10-1 inh	TIM10 inh	NALP1 inh	tim23-1 inh	tim10-1 conf	tim23-1 confirm	others
O=C(N/N=C/c1ccc([N+](=O)[O-])o1)c1ccc2c(c1)OCO2	19.9	63.9*	63.7*	-4.0	78.7*	59.5*	23.5	TIM10 conf=51.8*
O=C(Nc1nc(-c2ccc([N+](=O)[O-])cc2)cs1)c1c(F)cccc1F	-0.1	-10.0	3.7	-5.1	2.1	.	.
O=C(COc1ccc(Br)cc1CO)Nc1ccc(S(=O)(=O)N2CCCCC2)cc1	1.3	40.3*	39.2	.	53.4*	49.7*	60.8*
N/C(=N\OC(=O)c1cccs1)C1(c2ccc(Cl)cc2Cl)CC1	-1.2	50.0*	65.8*	13.8	74.3*	44.7*	73.3*	TIM10 conf=76.2*
CCCSCCCNC(=O)c1ccc(C)c(NC(=O)C2=C(C)OCCS2)c1	4.1	30.4	-7.7	23.5	19.3	.	.
Cc1cc(C)n(CCNC(=O)C2CCC(=O)N(Cc3ccc(Cl)cc3)C2)n1 (stereo not given)	8.0	2.8	-3.2	6.3	-12.9	.	.
Cc1ccc(-c2nc(N/N=C/c3cccnc3)c3ccccc3n2)cc1	18.8	75.8*	66.2*	-1.0	84.3*	73.9*	85.2*	TIM10 conf=59.0*
CCn1c(CNc2cccc(Cl)c2)nnc1SCC(=O)OC1CCCCC1	-3.3	32.5	34.5	21.0	43.1	.	.
COCCNC(=O)CN(Cc1ccc(Cl)cc1)S(C)(=O)=O	-10.7	-4.8	-14.3	33.3	1.3	.	.
O=C(NCCC(=O)N(CCc1ccccc1)Cc1ccccc1)c1ccc([N+](=O)[O-])cc1	12.6	20.5	6.9	.	29.2	.	.
CN(C)c1cc2c(cc1NC(=O)c1ccccc1Cl)n(C)c(=O)n2C	15.6	5.4	-1.6	4.5	18.3	.	.
O=c1cc(C(Cl)(Cl)Cl)oc2c1ccc1ccccc12	21.6	44.1*	29.8	3.4	51.7*	25.2	49.3*
C=CCOc1ccc(C(=O)c2ccccc2)c(OCC(=O)NC2(C#N)CCCC2)c1	48.4	-9.3	-11.3	-0.5	17.6	.	.
Cc1cccc(OCCCOc2cccc3cccnc23)c1C	30.1	45.6*	46.6*	19.4	47.9	20.1	.	TIM10 conf=38.8*
NNc1nc(-c2ccccc2)cc(-c2ccc(Br)cc2)n1	16.5	54.5*	39.3	-1.9	55.5*	49.5*	57.7*
O=C(Nc1ccc(Oc2ccccc2)nc1)C1CCN(Cc2ccccc2)CC1	19.3	-39.8	-81.0	15.8	-87.6	.	.
S=C(NCc1ccco1)Nc1ccc(Oc2ccc(Cl)cc2)cc1	1.7	46.3*	37.5	21.9	62.6*	60.1*	75.6*
O=C(Nc1nc(-c2cccs2)c(C(=O)C(F)(F)F)s1)c1ccccc1	24.3	61.4*	32.7	31.6	69.1*	50.3*	70.3*
Cc1nc(NC(=O)CCc2ccccc2)sc1C	29.1	-0.6	-9.3	19.4	26.1	.	.
N#C/C(=C\c1ccco1)Sc1nc2ccccc2s1	48.9	50.4*	56.2*	-12.0	58.1*	58.2*	50.8*	TIM10 conf=44.4*
CC(C)Oc1ccc(C(=O)N/N=C/c2ccc(-c3ccc(S(=O)(=O)Nc4ncccn4)cc3)o2)cc1	14.4	1.9	5.0	-4.3	-8.0	.	.
CC1Cc2ccccc2N1C(=O)CN1CCC(n2nnc3cc(C(F)(F)F)ccc32)CC1 (stereo not given)	5.2	41.3*	29.4	1.6	50.1*	37.5*	42.1*
CCSc1ncc(/C=N/Nc2ccc(Cl)cc2)n1C	34.6	45.9*	-29.2	26.6	70.0*	5.5	62.8*
Cc1cccc(C(C)C)c1NC(=O)C(C)OC(=O)Cc1n[nH]c(=O)c2ccccc12 (stereo not given)	6.4	4.2	-8.5	.	15.3	.	.
Cc1c(Cl)cccc1NC(=O)[C@@H](NC(=O)c1ccccc1Cl)C(C)C	19.3	19.3	13.8	41.5	15.7	.	.
COc1ccc(Nc2nc(Nc3ccc(OC)cc3OC)nc(N3CCN(C)CC3)n2)c(OC)c1	15.8	-7.5	-2.1	44.7	10.2	.	.
Cc1ccc(S(=O)(=O)NN2C(=O)/C(=C/c3cccc(F)c3)SC2=S)cc1	-7.3	46.6*	40.2*	2.4	70.7*	28.3	-23.9	TIM10 conf=40.4*
O=C1NC(NS(=O)(=O)c2ccccc2)(C(F)(F)F)C(=O)N1Cc1ccccc1 (stereo not given)	16.7	-5.6	8.3	-6.9	3.3	.	.
